Results taken from PubChem BioAssay (NCATS).
Where “and” joins values, the source holds several entries; their conditions need not be identical. Equal entries are not always repeated. Results filed as inconclusive are left out. A structure can be active in one record and inactive in another. Calls of active or inactive are those of the source. Unless noted, calls come from the whole dose curve; as a rule, active = well fitted curve in the direction sought with a large enough effect; inconclusive = small, poorly fitted or top-dose-only effect, or another doubt; inactive = no such curve, though single readings can be large; an effect the other way counts as inactive or inconclusive.

Assays:
[1] = qHTS assay for small molecule activators of the p53 signaling pathway (AID 651743; active = well fitted activation curve with a large enough effect in the signal ratio, not every such curve was filed as active; the % refers to the signal ratio; note: potency is the fitted concentration of half-maximal effect; for activation: series mostly up to about 92 µM; % of control where 0% means no effect); details: HCT-116 p53RE-bla, beta-lactamase FRET ratio, 16 h; activation: hits give high values
Procedure, shortened: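 Screen for p53 pathway agonists uses stably transfected p53RE-bla HCT-116 cells, 4,000 per well, treated 16 h at 37 C with compounds in DMSO.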

[2] = qHTS assay for small molecule disruptors of the mitochondrial membrane potential - 1 hr assay (AID 651754; calls by dose curve; note: nearly all actives have a fitted effect of over 35% in size; note: potency is the fitted concentration of half-maximal effect)
Procedure, shortened: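 HepG2 cells, attached overnight at 37C, were exposed to compound or DMSO vehicle for 1 hr at 37C, 5% CO2, then stained with Mito-MPS dye for 30 min. Red aggregate versus green monomer fluorescence reports membrane potential.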

[3] = qHTS assay for small molecule disruptors of the mitochondrial membrane potential - 5 hr assay (AID 651755; calls by dose curve; note: nearly all actives have a fitted effect of over 40% in size; note: potency is the fitted concentration of half-maximal effect)
Procedure, shortened: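 HepG2, 2,000 cells/well, overnight attach; cpd or DMSO 5 hr, 37C/5% CO2; Mito-MPS 30 min 37C; fluor 490/535 + 540/590 nm.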

[4] = qHTS assay to identify small molecules that stimulate interleukin-8 (IL-8) secretion (AID 651758; active = well fitted activation curve with a large enough effect in the signal ratio; the % refers to the signal ratio; note: 0% is about no effect)
Procedure, shortened: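 Secreted IL-8 measured by TR-FRET sandwich (cryptate and XL665 antibodies) from THP-1 cells exposed to compound overnight (16 hrs, 37 C).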

[5] = qHTS assay for environmental chemicals that activate the Aryl hydrocarbon Receptor (AhR) signaling pathway (AID 651777); details: 1A2-DRE human hepatoma cells, luciferase, 24 h; activation: hits give high values; note: nearly all actives have a fitted effect of over 15% in size; note: potency is the fitted concentration of half-maximal effect; for activation: % of control where 0% means no effect
Procedure, shortened: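 Human hepatoma 1A2-DRE cells stably carrying a DRE/CYP1A2 promoter–luciferase reporter, 1,200 cells/well, exposed to compound 24 hr at 37 C. Luciferase read by One-Glo luminescence after 30 min at room temperature; increased signal marks AhR activation.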

[6] = biological target: Peroxisome proliferator-activated receptor alpha (Homo sapiens) (UniProt Q07869); assay: qHTS assay for small molecule agonists of the peroxisome proliferator-activated receptor alpha (PPARalpha) signaling pathway (AID 651778); details: PathHunter PPARalpha complementation, chemiluminescence, 6 h; hits give high values; note: % of control where 0% means no effect
Chain of Peroxisome proliferator-activated receptor alpha (Homo sapiens) (Q07869 whole entry, looked up): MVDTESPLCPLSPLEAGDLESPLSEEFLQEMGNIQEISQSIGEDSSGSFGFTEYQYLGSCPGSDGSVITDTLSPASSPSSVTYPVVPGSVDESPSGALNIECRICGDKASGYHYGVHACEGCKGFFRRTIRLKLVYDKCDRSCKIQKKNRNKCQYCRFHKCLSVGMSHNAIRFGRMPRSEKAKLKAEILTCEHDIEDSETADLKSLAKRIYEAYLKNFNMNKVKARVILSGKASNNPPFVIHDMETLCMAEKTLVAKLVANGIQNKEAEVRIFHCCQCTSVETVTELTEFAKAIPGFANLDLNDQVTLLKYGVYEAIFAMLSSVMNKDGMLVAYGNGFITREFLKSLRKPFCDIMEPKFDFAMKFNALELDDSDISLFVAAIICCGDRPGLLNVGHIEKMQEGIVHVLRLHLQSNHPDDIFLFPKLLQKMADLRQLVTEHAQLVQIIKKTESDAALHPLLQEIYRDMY
Procedure, shortened: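 Chemiluminescence from complemented enzyme reported PPARalpha activation in cells after 6 hr of compound treatment at 37 C. The detection reagent was incubated for 60 min at room temperature, and compounds were scored as agonists.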

[7] = biological target: Nuclear receptor ROR-gamma (Homo sapiens) (UniProt P51449); assay: qHTS assay for small molecule antagonists of the retinoid-related orphan receptor gamma (ROR-gamma) signaling pathway (AID 651802); note: nearly all actives have a fitted effect of over 60% in size; note: potency is the fitted concentration of half-maximal effect
Chain of Nuclear receptor ROR-gamma (Homo sapiens) (P51449 whole entry, looked up): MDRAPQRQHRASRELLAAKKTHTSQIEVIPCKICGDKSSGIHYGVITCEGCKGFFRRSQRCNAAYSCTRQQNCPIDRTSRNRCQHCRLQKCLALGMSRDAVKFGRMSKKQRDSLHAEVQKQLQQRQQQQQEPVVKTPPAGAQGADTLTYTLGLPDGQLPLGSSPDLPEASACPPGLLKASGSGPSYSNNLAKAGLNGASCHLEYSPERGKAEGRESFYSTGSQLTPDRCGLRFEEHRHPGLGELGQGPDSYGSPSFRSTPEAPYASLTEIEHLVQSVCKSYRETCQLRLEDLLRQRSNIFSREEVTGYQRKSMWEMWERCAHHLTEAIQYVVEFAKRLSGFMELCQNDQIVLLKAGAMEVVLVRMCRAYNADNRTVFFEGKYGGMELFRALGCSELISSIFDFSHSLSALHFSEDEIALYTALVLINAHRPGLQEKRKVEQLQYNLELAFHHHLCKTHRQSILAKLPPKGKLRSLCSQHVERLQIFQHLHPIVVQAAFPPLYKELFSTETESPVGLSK
Procedure, shortened: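 CHO cells carrying TET-inducible ROR-gamma and an ROR response element–luciferase reporter were exposed to compound, then induced with doxycycline. After 16hr at 37C, luminescence was read; lower signal indicates antagonism.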

[8] = qHTS assay for small molecule agonists of the antioxidant response element (ARE) signaling pathway measured by Nrf2-dependant transcriptional activity (AID 720636; active = well fitted curve in the direction sought with a large enough effect in the repeat runs; an effect the other way counts as inactive or inconclusive; note: potency is the fitted concentration of half-maximal effect; for activation: % of control where 0% means no effect)
Procedure, shortened: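 ARE-luc HepG2 cells carrying an Nrf2-responsive luciferase reporter, in medium with 1% dialyzed FBS, exposed to compound for 16 hr at 37 C, 5% CO2. Luminescence read 30 min after ONE-Glo addition.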

[9] = qHTS assay for small molecule antagonists of the retinoid-related orphan receptor gamma (ROR-gamma) signaling pathway - cell viability counter screen (AID 720652; active = well fitted curve in the direction sought with a large enough effect in the repeat runs; an effect the other way counts as inactive or inconclusive;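 note: compound exposure lasted 16 hr before ATP read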; note: potency is the fitted concentration of half-maximal effect)
Procedure, shortened: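 Counter screen in CHO cells carrying TET-inducible ROR-gamma and an ROR response element-luciferase reporter; cells plated 5 hr, compound pinned, doxycycline added, then 16 hr at 37 C. Viability read as intracellular ATP by CellTiter-Glo luminescence.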

[10] = qHTS assay for small molecule agonists of the antioxidant response element (ARE) signaling pathway measured by Nrf2-dependant transcriptional activity - cell viability counter screen (AID 720653; active = well fitted curve in the direction sought with a large enough effect in the repeat runs; an effect the other way counts as inactive or inconclusive; note: potency is the fitted concentration of half-maximal effect; for max response: % is set by controls: 0 for no effect and ±100 for the full control effect); details: ARE-bla HepG2 viability, CellTiter-Glo ATP luminescence, 16 h; max response: hits give low values
Procedure, shortened: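 Cytotoxicity counter screen: intracellular ATP quantified by CellTiter-Glo luminescence in the same ARE-bla HepG2 plates, after 16 h compound exposure and a 2 h beta-lactamase substrate step.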

[11] = qHTS Assay for Identifying Gametocytocidal Compounds (AID 743244);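 note: % is set by controls: 0 for no effect and ±100 for the full control effect; actives lower the fluorescent signal which means gametocytes are killed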; details: P. falciparum 3D7 stage III-V gametocytes, alamarBlue, 72 h; max response: hits give low values
Procedure, shortened: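 A resazurin-based viability read-out was applied to mature P. falciparum gametocytes: 72 h compound treatment, then 24 h dye incubation, with falling fluorescence signalling gametocytocidal effect.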

[12] = qHTS assay for cell viability of HEK293 cells (AID 743288); details: ATP luminescence (CellTiter-Glo), 18 h; max response: hits give low values; note: nearly all actives have a fitted effect of over 50% in size; note: potency is the fitted concentration of half-maximal effect; for max response: % is set by controls: 0 for no effect and ±100 for the full control effect
Procedure, shortened: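 Parental HEK293 cells were seeded at 2,000 cells/well, rested at least 5 h at 37 C, then exposed to compounds in DMSO for 18 h at 37 C. Viability was read as ATP-dependent luciferase luminescence after 30 min at room temperature.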

[13] = qHTS assay for small molecule activators of the nuclear factor-kappa B (NF-kB) signaling pathway (AID 651749; active = well fitted activation curve with a large enough effect in the signal ratio; the % refers to the signal ratio; note: series mostly up to about 77 µM; % of control where 0% means no effect); details: NF-kB-bla ME-180 cells, beta-lactamase FRET ratio, 16 h; hits give high values
Procedure, shortened: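 Stably transfected ME-180 line; NF-kB response element upstream of beta-lactamase. Treatment: compound or DMSO, 16 hr. Detection: fluorescent FRET substrate.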

[14] = biological target: Arylsulfatase A (Homo sapiens) (UniProt P15289); assay: qHTS screen for enhancers of Arylsulfatase A (ASA1): LOPAC Validation Assay (AID 720538); note: 0% is about no effect
Chain of Arylsulfatase A (Homo sapiens) (P15289 whole entry, looked up): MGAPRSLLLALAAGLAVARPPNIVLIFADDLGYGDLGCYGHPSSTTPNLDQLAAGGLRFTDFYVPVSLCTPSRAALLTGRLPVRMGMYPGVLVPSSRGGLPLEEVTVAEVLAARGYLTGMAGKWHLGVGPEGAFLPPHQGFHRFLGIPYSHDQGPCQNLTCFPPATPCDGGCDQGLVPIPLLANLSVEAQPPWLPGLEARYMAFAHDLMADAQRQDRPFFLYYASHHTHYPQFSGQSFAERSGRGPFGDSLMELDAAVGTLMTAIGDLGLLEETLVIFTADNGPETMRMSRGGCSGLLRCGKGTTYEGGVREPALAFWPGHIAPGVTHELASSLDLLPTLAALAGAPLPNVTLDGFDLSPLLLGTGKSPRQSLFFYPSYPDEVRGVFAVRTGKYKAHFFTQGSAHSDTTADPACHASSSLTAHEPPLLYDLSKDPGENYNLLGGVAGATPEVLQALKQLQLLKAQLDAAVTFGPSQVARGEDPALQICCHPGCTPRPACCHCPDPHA
Procedure, shortened: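 SV40-transformed skin fibroblasts from an MLD patient (ASA-I179S) were treated with compounds for 48h at 37 degree C, then lysed with 0.5mM pNCS final substrate for 14h at room temperature; NaOH stop, fluorescence read (Ex=525 nm; Em=598 nm).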

[15] = qHTS for compounds that reverse cellular toxicity of Amyloid beta (A-beta) peptide in yeast: LOPAC Validation Assay (AID 720559);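 note: plate controls were DMSO for no effect and equimolar ferric chloride plus clioquinol rescue for full effect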
Procedure, shortened: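 Yeast cells expressing toxic A-beta were combined with pinned compounds in growth medium and incubated 48 hr at 30 C. Growth was read as absorbance at 600 nm and normalized to DMSO and to an equimolar FeCl3/clioquinol positive control.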

[16] = qHTS for Activators of Parkin Expression: LOPAC Validation Assay (NLuc Reporter) (AID 720572;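 note: 0% = DMSO and 100% = positive control compound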)
Procedure, shortened: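 Parkin promoter-driven FLuc/NLuc neuronal reporter cells; 24 h plating, 7-pt dose response, 24 h at 37 C/5% CO2; FLuc then NanoLuc reagent, 10 min each, luminescence; DMSO/positive control normalized.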

[17] = qHTS for Activators of Parkin Expression: LOPAC Validation Assay (FLuc Reporter) (AID 720573;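 note: 0% = DMSO and 100% = positive control compounds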)
Procedure, shortened: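 Neuronal cell line stably carrying FLuc/NLuc coincidence reporter under Parkin promoter; cells plated 24 h, then compounds added in 7-point dose response for 24 h at 37 C. FLuc luminescence read; normalized to DMSO and positive control (100%).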

[18] = biological target: T1, Hexokinase-4 (Homo sapiens) + Glucokinase regulatory protein (Homo sapiens) (UniProt P35557+Q14397); assay: qHTS assay for inhibitors of recombinant human GCK-GKRP interaction: Diaphorase-coupled assay (AID 743205)
T1 sequence (P35557 whole entry, looked up): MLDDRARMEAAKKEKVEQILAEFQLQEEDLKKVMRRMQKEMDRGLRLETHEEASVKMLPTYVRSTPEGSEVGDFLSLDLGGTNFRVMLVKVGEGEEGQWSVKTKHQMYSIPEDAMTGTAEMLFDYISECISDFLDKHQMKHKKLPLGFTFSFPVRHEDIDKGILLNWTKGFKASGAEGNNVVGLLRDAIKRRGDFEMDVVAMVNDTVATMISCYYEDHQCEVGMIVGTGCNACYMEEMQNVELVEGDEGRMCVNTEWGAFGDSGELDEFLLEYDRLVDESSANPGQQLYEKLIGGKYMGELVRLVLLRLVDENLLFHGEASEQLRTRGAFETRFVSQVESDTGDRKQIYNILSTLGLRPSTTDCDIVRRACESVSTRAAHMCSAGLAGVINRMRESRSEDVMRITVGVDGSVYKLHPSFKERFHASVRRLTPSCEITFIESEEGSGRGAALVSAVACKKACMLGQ
T1 sequence (Q14397 whole entry, looked up): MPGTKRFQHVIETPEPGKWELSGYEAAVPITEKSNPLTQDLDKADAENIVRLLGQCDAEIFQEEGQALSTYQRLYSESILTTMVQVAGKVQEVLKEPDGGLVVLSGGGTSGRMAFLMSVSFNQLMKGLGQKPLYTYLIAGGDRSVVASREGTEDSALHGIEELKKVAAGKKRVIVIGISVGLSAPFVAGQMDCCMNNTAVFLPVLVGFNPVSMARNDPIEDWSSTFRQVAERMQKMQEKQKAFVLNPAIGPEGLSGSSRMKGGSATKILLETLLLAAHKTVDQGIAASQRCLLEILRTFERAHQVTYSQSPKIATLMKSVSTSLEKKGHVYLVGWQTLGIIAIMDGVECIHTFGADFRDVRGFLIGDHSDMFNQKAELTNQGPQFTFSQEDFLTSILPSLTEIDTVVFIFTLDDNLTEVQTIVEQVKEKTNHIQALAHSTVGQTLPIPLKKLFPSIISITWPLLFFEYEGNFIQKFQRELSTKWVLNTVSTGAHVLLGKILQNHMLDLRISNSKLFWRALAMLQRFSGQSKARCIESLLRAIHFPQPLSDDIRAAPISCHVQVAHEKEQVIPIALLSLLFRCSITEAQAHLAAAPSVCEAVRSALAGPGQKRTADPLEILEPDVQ
Procedure, shortened: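 GST-GCK (10 nM) with FLAG-GKRP (10 nM), 5 mM glucose and 0.4 mM ATP in pH 7.6 Hepes; compounds preincubated 20 min with substrate. G6PDH/diaphorase coupling converts resazurin to resorufin, read kinetically (ex 525/em 590 nm) for 30 min.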

[19] = biological target: T1, Hexokinase-4 (Homo sapiens) + Glucokinase regulatory protein (Homo sapiens); assay: qHTS assay for inhibitors of recombinant human GCK-GKRP interaction: ADP-Glo assay (AID 743206);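 note: plate controls were DMSO plus enzyme for no effect and no enzyme for full effect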
Procedure, shortened: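 GST-GCK and FLAG-GKRP (15 nM each in the dispensed mix, with 2 uM S6P) react with 0.4 mM ATP and 5 mM glucose (final) in Hepes pH 7.6 for 60 min at room temperature. ADP is measured by ADP-Glo luminescence.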

[20] = biological target: T1, Hexokinase-4 (Homo sapiens) + Glucokinase regulatory protein (Homo sapiens); assay: qHTS assay for inhibitors of recombinant human GCK-GKRP interaction: HTRF assay (AID 743207);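 note: 0% = DMSO with GCK present and -100% = DMSO wells lacking GCK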
Procedure, shortened: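 GST-GCK and FLAG-GKRP (5 nM each) were combined with 2 uM S6P in pH 7.1 Hepes/MgCl2/KCl/DTT buffer, then compound and anti-FLAG XL665/anti-GST K antibodies were added. After 60 min at room temperature, HTRF 665/615 nm emission was read.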

CC(C)CCON=O
inactive: activation [1] -3.9% | Potency [2] | Potency [3] | Potency [4] | activation [5] -0.695% | max response [6] -0.247% | Potency [7] | Potency [8] | Potency [9] | max response [10] 1.97% | max response [11] -1.81% | max response [12] -5.29%

Clc1ccccc1Cl
inactive: activation [13] -0.0325% | Potency [2] | Potency [3] | activation [5] -0.403% | max response [6] -2.32% | Potency [7] | Potency [8] | Potency [9] | max response [10] 1.42% | max response [11] 10.6% | max response [12] 2.94%

O=Cc1ccco1
inactive: activation [1] -1.55% | activation [13] -0.614% | Potency [2] | Potency [3] | activation [5] -0.549% | max response [6] -1.43% | Potency [8] | Potency [9] | max response [10] -4.31% | max response [11] 5.14% | max response [12] 6.18%

[Cl-].[Cl-].[Hg+2]
inactive: activation [1] 5.15% | Potency [3] | activation [5] 1.68% | max response [6] -13.7% | max response [10] -13.5%
active: Potency [7] 1.06 µM | Potency [8] 21.1 µM | Potency [9] 1.68 µM | Potency [12] 44.7 µM

C[C@]12CCC(=O)C[C@@H]1CC[C@@H]1[C@@H]2CC[C@]2(C)[C@@H](O)CC[C@@H]12
active: Potency [7] 26.6 µM
inactive: activation [1] -3.4% and -1.57% | activation [13] 1.2% and 0.597% | activation [5] -0.925% and -0.613% | max response [6] -1.24% and 0.0043% | Potency [8] | Potency [9] | max response [10] -16.7% and -5.79% | max response [11] 17.9% | max response [12] -9.61% and -12.6%

C#CCN1CC(=O)N(COC(=O)C2C(C=C(C)C)C2(C)C)C1=O (stereo not drawn)
inactive: activation [1] -4.17% | activation [13] 1.36% | activation [5] 3.63% | max response [6] 0.547% | max response [10] 2.56% | max response [11] 21.2% | max response [12] -15.4%

O=C1C2CC=CCC2C(=O)N1SC(Cl)(Cl)Cl (stereo not drawn)
active: Potency [2] 26.6 µM and 33.5 µM | Potency [3] 23.7 µM and 33.5 µM | Potency [9] 29.8 µM | Potency [10] 28.2 µM | Potency [12] 10 µM
inactive: activation [1] -1.26% and 18.6% | activation [13] -2.11% | activation [5] -4.61% and -3.77% and 2.69% | max response [6] -6.31% and -2.76% and -2.09% | Potency [8] | max response [10] -23.3% | max response [11] -3.19%

CCOP(=O)(OCC)O/C(=C/Cl)c1ccc(Cl)cc1Cl
active: Potency [5] 50.1 µM
inactive: activation [1] -2.13% and -0.49% | activation [13] -2.44% and -1.58% | activation [5] 3.76% | max response [6] -3.2% and -2.2% | Potency [8] | max response [10] -18.8% and -8.15% | max response [11] -0.665% | max response [12] -28.5% and -27.3%

O=C1C[C@@H]2OCC=C3CN4CC[C@]56c7ccccc7N1[C@H]5[C@H]2[C@H]3C[C@H]46
inactive: activation [1] -1.99% | activation [13] -1.87% | activation [5] 0.363% | max response [6] -1.11% | Potency [8] | max response [10] -11.2% | max response [11] 1.95% | max response [12] -21.9%

[O]=[Cr](=[O])([OH])[O][Cr](=[O])(=[O])[OH]
inactive: activation [13] 1.49% and -0.838% and 3.86% | Potency [2] | Potency [3] | Potency [4] | activation [5] 0.789% and 0.878% and -0.644% | max response [6] -2.4% and -2.51% and -6.59% | Potency [8] | max response [10] -23.9% | max response [11] 21.1% and 18.4%
active: Potency [1] 22.4 µM and 15.8 µM and 7.94 µM | Potency [7] 33.5 µM and 16.8 µM | Potency [9] 11.9 µM | Potency [12] 39.8 µM and 15.8 µM

Oc1cc(Cl)c(Cl)cc1Cl
inactive: activation [13] 1.51% and -0.218% | activation [5] 3.21% and 2.24% | max response [6] -3.77% and 0.0897% | Potency [8] | Potency [9] | max response [10] 4.14% and 5.09% | max response [12] -2.85% and 0.876%
active: Potency [2] 47.3 µM | Potency [3] 47.3 µM | Potency [7] 23.7 µM

NNC(N)=O
inactive: activation [13] -0.594% | Potency [2] | Potency [3] | activation [5] 0.598% | max response [6] -2.31% | Potency [7] | Potency [14] | outcome [15] | Potency [16] | outcome [17] | Potency [8] | Potency [9] | max response [10] 4.7% | Potency [18] | outcome [19] | outcome [20] | max response [11] 14.6% | max response [12] -7.58%

ClC1C(Cl)C(Cl)C(Cl)C(Cl)C1Cl (stereo not drawn)
inactive: activation [1] -1.74% [middle of 4 runs] | activation [13] -1.15% [middle of 4 runs] | activation [5] 1.78% [middle of 4 runs] | max response [6] 1.56% [middle of 4 runs] | Potency [8] | max response [10] -5.28% [middle of 4 runs] | max response [11] 4.65% | max response [12] -11% [middle of 4 runs]
